# According to PubChem BioAssay (Tox21):
# Records with an inconclusive call do not appear. The source made the active and inactive calls. Calls follow the shape of the dose curve; as a rule, active = well fitted activation curve with a large enough effect in the signal ratio in the repeat runs (not every such curve was filed as active); inconclusive = weak or mixed curves; inactive = flat fitted curve, though single readings scatter; the % refers to the signal ratio.
# Test: qHTS assay to identify small molecule agonists of H2AX (AID 1224845)
# Details: CHO-K1 phospho-H2AX Ser139 HTRF, 3 h; series mostly up to 154 µM; activation (H2AX phosphorylation): at the top concentration
# From the text: National Center for Advancing Translational Sciences [NCATS]
# NIH Chemical Genomics Center [NCGC]
# U.S. Environmental Protection Agency [EPA]
# National Institutes of Environmental Health Sciences [NIEHS]
# National Toxicology Program [NTP]
# U.S. Food and Drug Administration [FDA]
# HTRF phospho-H2AX (Ser139) assay (Cisbio Bioassays, US) enables the quantitative detection of the histone variant H2AX when phosphorylated on serine 139. When double-stranded DNA breaks, either by ionizing radiation or endogenous physiological processes, H2AX becomes phosphorylated at Ser139. This phospho-Ser139 serves as a sensitive biomarker for the detection of such breaks, localizing the site of DNA repair. So, HTRF phospho-H2AX Ser139 is a pertinent assay to study genome stability, the cell cycle, DNA repair, and it serves as a biomarker for cancer, and to understand aging. Wild type CHO-K1 cells were used to identify the inducers of Phospho-H2AX Ser 139 from the Tox21 10K compound collections.
# Tox21 Assay Protocol Summary:
# The CHO-K1 cells suspended in culture medium containing 10% FBS were dispensed at 1000 cells/ 3 ul/well in 1536-well white wall/solid bottom plates (Greiner Bio-One North America, NC) using a Multidrop Combi (Thermo Fisher Scientific Inc., Waltham, MA). After the assay plates were incubated at 37C overnight, 23 nl of compounds at 15 concentrations (from 5-48 columns) or positive control (from 1 to 4 columns) were transferred to the assay plates using a Pintool station (Wako, San Diego, CA) into each well resulting in a final DMSO concentration of 0.76%. After 3hr incubation at 37C, 1 uL/well Supplemented Lysis buffer (diluted 100 fold blocking reagent in lysis buffer) (HTRF Phospho-H2A.X (S139) Assay kit from Cisbio US Inc., Bedford, MA) was added using a Flying Reagent Dispenser (FRD) (Aurora Discovery, CA). After 10sec spin at 1000 rpm in a plate centrifuge, the assay plates were incubated at room temperature for 30 min. Then followed by the addition of 1 uL/well detection buffer (containing a mixture of two antibodies, one labeled with cryptate, Anti pH2AX (S139)-K and another labeled with d2, Anti H2AX-d2) using FRD. After incubation at room temperature for 24 hr, the time resolved fluorescence at excitation 320 nm and emissions at 665 nm and 620 nm was measured using an Envision plate reader (PerkinElmer, Waltham, MA).
# % is scaled to controls: 0 for no effect and ±100 for the full control effect.
row,Structure (SMILES),activation (H2AX phosphorylation)
1,CCCCCCCCOC(=O)CCCCCCCCC(=O)OCCCCCCCC,-1.45% (inactive)
2,CCN(CCCc1ccccc1)CCCc1ccccc1,-2.06% [at 70.9 µM] (inactive)
3,CCC(=O)O[C@]1(C(=O)SCF)[C@H](C)C[C@H]2[C@@H]3C[C@H](F)C4=CC(=O)C=C[C@]4(C)[C@@]3(F)[C@@H](O)C[C@@]21C,-4.27% [at 70.9 µM] (inactive)
4,O=C1Nc2ccc([N+](=O)[O-])cc2C1=O,6.42% (inactive)
5,CCCCCCCCCC#N,3.59% (inactive)
6,CCCCCCC,-3.43% (inactive)
7,CCCc1c2oc(C(=O)O)cc(=O)c2cc2c(=O)cc(C(=O)O)n(CC)c12,-2.81% [at 70.9 µM] (inactive)
8,CCCOc1ccc2c(c1)CC[C@@H]1[C@@H]2CC[C@]2(C)C(OC)CC[C@@H]12 (stereo not given in full),-2.03% [at 70.9 µM] (inactive)
9,CCCNC(C)C(=O)Nc1c(C)csc1C(=O)OC (stereo not given),-3.58% [at 70.9 µM] (inactive)
10,CCCCNc1cc(C(=O)O)cc(S(N)(=O)=O)c1Oc1ccccc1,-0.897% [at 70.9 µM] (inactive)
11,COc1cc(N)c(Cl)cc1C(=O)NC1CCN(Cc2ccccc2)CC1,-2.4% [at 70.9 µM] (inactive)
12,NC(=O)Cc1cccc(C(=O)c2ccccc2)c1N,-2.4% [at 70.9 µM] (inactive)
13,Cc1ccc([N+](=O)[O-])cc1Cl,0.644% (inactive)
14,O=C1C=CC(=O)O1,-2.25% (inactive)
15,CC(C)(C)c1ccc(OC(=O)c2ccccc2O)cc1,0.774% (inactive)
16,COc1ccccc1OCC(O)COC(N)=O (stereo not given),-0.758% [at 70.9 µM] (inactive)
17,Cc1ccc([N+](=O)[O-])c(N)c1,7.39% (inactive)
18,CCN(CC)CCOc1ccc(Cc2ccccc2)cc1,0.737% [at 70.9 µM] (inactive)
19,Cc1c(-c2ccccc2)oc2c(C(=O)OCCN3CCCCC3)cccc2c1=O,-3.91% [at 70.9 µM] (inactive)
20,O=C(O)CN(CCN(CC(=O)O)CC(=O)O)CCN(CC(=O)O)CC(=O)O,1.06% [at 31.6 µM] (inactive)

row,Structure (SMILES),activation (H2AX phosphorylation)
1,CC1(O)CSC(C)(O)CS1 (stereo not given),0.179% (inactive)
2,CN1CCN(C2=Nc3ccccc3Oc3ccc(Cl)cc32)CC1,3.63% [at 70.9 µM] (inactive)
3,NNS(=O)(=O)c1ccc(Oc2ccc(S(=O)(=O)NN)cc2)cc1,0.524% (inactive)
4,CCC1(C)NC(=O)NC1=O (stereo not given),-1.71% (inactive)
5,O=C1N(c2ccccc2)c2ccccc2C1(Cc1ccncc1)Cc1ccncc1,-1.25% [at 70.9 µM] (inactive)
6,CC(C)C(=O)OC/C=C/c1ccccc1,8.05% (inactive)
7,CCCCc1ccc2nc(NC(=O)OC)[nH]c2c1,-0.115% [at 70.9 µM] (inactive)
8,CCOC(=O)C(Br)c1ccccc1 (stereo not given),-1.34% (inactive)
9,C[C@@H]1CN(c2c(F)c(N)c3c(=O)c(C(=O)O)cn(C4CC4)c3c2F)C[C@H](C)N1,0.193% [at 31.6 µM] (inactive)
10,Oc1ccccc1C=NCc1ccccc1,0.805% [at 70.9 µM] (inactive)
11,CCN1CC(CCN2CCOCC2)C(c2ccccc2)(c2ccccc2)C1=O (stereo not given),-0.517% [at 70.9 µM] (inactive)
12,CCOc1ccc(NS(=O)(=O)c2ccc(N)cc2)nn1,-0.272% [at 70.9 µM] (inactive)
13,C[C@@H](N)C(=O)O,-1.18% [at 70.9 µM] (inactive)
14,NC(=O)NS(=O)(=O)c1ccc(Cl)cc1,-0.198% [at 70.9 µM] (inactive)
15,CN1C(=O)CC(c2ccccc2)C1=O (stereo not given),-4.66% [at 70.9 µM] (inactive)
16,O=C1CCC(C2CCCCC2)CC1,-4.24% (inactive)
17,CC1(C)O[C@@H]2C[C@H]3[C@@H]4CCC5=CC(=O)CC[C@]5(C)[C@@]4(F)[C@@H](O)C[C@]3(C)[C@]2(C(=O)CCl)O1,0.5% [at 70.9 µM] (inactive)
18,CCOC(=O)C1CC(=O)C(=C(O)C2CC2)C(=O)C1 (stereo not given),-1.63% (inactive)
19,CCN(O)CC,-0.341% (inactive)
20,NCCCN1CCN(CCCN)CC1,-1.55% (inactive)
